Compound activity as filed in PubChem BioAssay.
An excerpt weighted towards active compounds, which were near 16% of everything screened.
uPA surface inh: qHTS for Inhibitors of Cell Surface uPA Generation; Potency, µM (top dose mostly 38.3 µM), without a hit: at the top dose activity change, negative = inhibition, most hits filed as inhibitors; AID 540303, 2011; actives 0.31% (n = 330,000); cell surface uPA generation assay, qHTS; active means well fitted inhibition curve with a large enough effect; inconclusive means small, poorly fitted or top-dose-only effect; inactive means no such curve, though single readings can be large or run the other way; tested in mouse RAW 264.7 cells; further: potency means the concentration at half of the fitted maximal effect; on the % scale 0 is the no-effect control and ±100 the full control effect; nearly all actives have a fitted effect of over 55% in size
TDP1 inh: qHTS Assay for Inhibitors of Tyrosyl-DNA Phosphodiesterase (TDP1) | Tyrosyl-DNA phosphodiesterase 1 (Homo sapiens), Q9NUW8 | recombinant TDP1, AlphaScreen DNA substrate cleavage | Potency, µM (series often up to 130 µM), inactives show top-dose activity change, negative = inhibition, hits mostly inhibitors | actives 0.28% (n = 350,000); further: potency means the concentration at half of the fitted maximal effect; on the % scale 0 is the no-effect control and ±100 the full control effect; nearly all actives have a fitted effect of over 40% in size
Target sequence (Q9NUW8 whole entry, looked up): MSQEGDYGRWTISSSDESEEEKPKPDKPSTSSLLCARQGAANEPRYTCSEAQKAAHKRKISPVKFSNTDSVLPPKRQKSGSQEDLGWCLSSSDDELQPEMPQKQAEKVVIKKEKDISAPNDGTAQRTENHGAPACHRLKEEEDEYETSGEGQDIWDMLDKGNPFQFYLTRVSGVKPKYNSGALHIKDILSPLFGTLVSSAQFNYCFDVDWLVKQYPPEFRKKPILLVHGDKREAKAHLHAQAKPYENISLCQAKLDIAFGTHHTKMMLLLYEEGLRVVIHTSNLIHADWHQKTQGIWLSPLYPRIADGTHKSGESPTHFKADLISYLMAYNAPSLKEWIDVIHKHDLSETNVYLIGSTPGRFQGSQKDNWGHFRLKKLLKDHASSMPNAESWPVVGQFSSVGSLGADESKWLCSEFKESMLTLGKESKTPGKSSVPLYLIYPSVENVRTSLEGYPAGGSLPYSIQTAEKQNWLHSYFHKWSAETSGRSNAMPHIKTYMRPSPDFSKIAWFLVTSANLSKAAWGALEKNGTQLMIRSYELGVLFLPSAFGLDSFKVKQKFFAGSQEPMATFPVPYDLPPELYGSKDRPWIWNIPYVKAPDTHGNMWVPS
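E. coli-derived human Tdp1, 1 nM final. Cpd preinc 15 min RT; substrate 15 nM final, 5 min RT; AS bead mix 10 ug/ml final, 10 min RT. Signal loss = tyrosine-FITC cleavage. No-enzyme wells = max signal.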
DT40 TDP1 no CPT: qHTS for Inhibitors of human tyrosyl-DNA phosphodiesterase 1 (TDP1): qHTS in cells in absence of CPT; actives 15% (n = 420,000); Potency, µM (titrated, usually from 46.2 µM), for inactives: at the highest dose activity change, negative = growth inhibition, hits mostly inhibitors; DT40 Tdp1-/- hTDP1 cells, no CPT, ATP luminescence, 48 h; AID 686978, 2013; further: potency means the concentration at half of the fitted maximal effect; on the % scale 0 is the no-effect control and ±100 the full control effect; nearly all actives have a fitted effect of over 55% in size
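Chicken DT40 Tdp1-/- cells complemented with human TDP1, screened without camptothecin (DMSO vehicle only), 400 cells/well. Compounds pin-transferred, cells incubated at 37 °C for at least 48 hr. Growth read as ATP-dependent luminescence (CellTiter-Glo, 30 min at RT).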
miR-21 act: qHTS Assay for Modulators of miRNAs and/orActivators of miR-21; HeLa miR-21 FLuc reporter, luciferase, 48 h; Potency, µM (top dose mostly 38.3 µM), for inactives: top-dose activity change, positive = activation, hits mostly activators; 340,000 tested, under 10 active;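 further: % of control where 0% means no effect; miR-21 action dims this reporter so a rising signal means less miR-21 action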
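HeLa miR-21-FLuc reporter line, endogenous miR-21; 2000 cells/well in DMEM/10% FBS; compound titration up to ~40uM final, 48 h, 37 degree Celsius; luciferase detection reagent, 15 min lysis, CCD luminescence.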
DT40 TDP1 CPT: qHTS for Inhibitors of human tyrosyl-DNA phosphodiesterase 1 (TDP1): qHTS in cells in presence of CPT. actives 12% (n = 420,000). Potency, µM (top dose mostly 46.2 µM), for the others: top-dose activity change, negative = growth inhibition, usual class: inhibitors. AID 686979, 2013. chicken DT40 Tdp1-/-;hTDP1 cells + 20 nM CPT, ATP luminescence, 48 h; further: potency means the concentration at half of the fitted maximal effect; on the % scale 0 is the no-effect control and ±100 the full control effect; nearly all actives have a fitted effect of over 55% in size
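Chicken DT40 Tdp1-/- cells complemented with human TDP1, 400 cells/well, exposed to compounds plus 20 nM camptothecin for at least 48 h at 37 C; viability read as ATP content by CellTiter-Glo luminescence.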
Starred values were filed as active, the others as inactive; ! = not confirmed by another sample. Unless noted, the call rests on the fitted dose curve; in most records, active means well fitted curve in the direction sought with a large enough effect; inconclusive means small, poorly fitted or top-dose-only effect, or another doubt; inactive means no such curve, though single readings can be large; an effect the other way counts as inactive or inconclusive.

For COc1ccc([N+](=O)[O-])cc1NC(=O)C(C)N(C)Cc1cccc(OC)c1OC (configuration not stated) the results were uPA surface inh -4.6%, TDP1 inh 4.6%, DT40 TDP1 no CPT 16.4µM*, miR-21 act -9.9% and DT40 TDP1 CPT 20.6µM*.
Screening CCOCCn1c(CN2CCC(Cc3ccccc3)CC2)nc2c1c(=O)n(C)c(=O)n2C returned uPA surface inh 7.8%, TDP1 inh 5.8%, DT40 TDP1 no CPT 11.2µM*, miR-21 act -1.5% and DT40 TDP1 CPT 18.4µM*.
Screening COc1ccc(CCNC(=O)c2ccc3c(c2)N(Cc2ccccc2)C(=O)c2ccccc2S3=O)cc1OC (configuration not stated) returned TDP1 inh 5.8%, DT40 TDP1 no CPT 11.6µM*, miR-21 act 16.4% and DT40 TDP1 CPT 16.4µM*.
COc1ccc(S(=O)(=O)N2CCN(CC(O)COc3ccc(CC#N)cc3)CC2)cc1OC (configuration not stated) was read as uPA surface inh -2.1%, TDP1 inh 13.3%, DT40 TDP1 no CPT -10.4%, miR-21 act -4.2% and DT40 TDP1 CPT -1.3%.
COCCOC(=O)C1=C(C)NC(C)=C(C(=O)OC(C)C)C1c1cccc([N+](=O)[O-])c1 (configuration not stated) was read as uPA surface inh 8.5%, TDP1 inh 5.5%, DT40 TDP1 no CPT 15µM*!, miR-21 act 0.1% and DT40 TDP1 CPT inconclusive.
Screening O=C1/C(=C/c2ccc([N+](=O)[O-])cc2)CCc2ccccc21 returned miR-21 act -54.1%.
CCOCCc1nn2c(=O)cc(COC(=O)c3ccc(NC(=O)C(C)(C)C)cc3)nc2s1 was read as TDP1 inh 6.2%, DT40 TDP1 no CPT 13µM*, miR-21 act 12.3% and DT40 TDP1 CPT 16.4µM*.
`COC(=O)c1cccc(/C=N/NC(N)=S)c1O` gave uPA surface inh inconclusive, TDP1 inh 0.0%, DT40 TDP1 no CPT 0.259µM*, miR-21 act 7.4% and DT40 TDP1 CPT 0.184µM*.
`NC(=O)c1ccccc1NC(=O)c1ccccc1Cl` gave uPA surface inh 2.4%, DT40 TDP1 no CPT inconclusive, miR-21 act -15.4% and DT40 TDP1 CPT -0.4%.
Screening COc1ccc2c(c1)c(C1=C(c3c[nH]c4ccccc34)C(=O)NC1=O)cn2CCCN(C)C returned TDP1 inh 21.3%.
Screening COc1ccc(CCNC(=S)Nc2ccccc2C)cc1 returned uPA surface inh 0.6%, TDP1 inh 5.9%, DT40 TDP1 no CPT inconclusive, miR-21 act -9.7% and DT40 TDP1 CPT inconclusive.
`C/C(=N\NC(=O)COc1cccc2ccccc12)c1cccs1` gave uPA surface inh 5.3%, TDP1 inh 1.7%, DT40 TDP1 no CPT inconclusive, miR-21 act -10.1% and DT40 TDP1 CPT 2.6%.
Screening CCc1ccccc1NC(=O)Cn1c(SCc2ccc(F)cc2)nc2ccncc21 returned TDP1 inh -2.5%, DT40 TDP1 no CPT -0.2%, miR-21 act -6.7% and DT40 TDP1 CPT -22.3%.
Screening CC(Oc1ccccc1)C(=O)NCc1cccnc1 (configuration not stated) returned uPA surface inh 5.4%, TDP1 inh 7.9%, DT40 TDP1 no CPT -3.4%, miR-21 act 0.4% and DT40 TDP1 CPT -22.1%.
CCN(CC)S(=O)(=O)c1cccc(C(=O)NCC2CCCCC2)c1 was read as DT40 TDP1 no CPT 20.6µM*, miR-21 act 4.5% and DT40 TDP1 CPT inconclusive.
